The target of assay [1] is High affinity nerve growth factor receptor (Homo sapiens) (UniProt P04629). Conditions: at 1 µM.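 Further: each value is the mean percent inhibition of TRKA.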
Assay [2] has as its target BDNF/NT-3 growth factors receptor (Homo sapiens) (UniProt Q16620). To be noted: at 0.1 µM.
For assay [3] the target is unchanged. Conditions: at 1 µM.
Assay [4] concerns the target NT-3 growth factor receptor (Homo sapiens) (UniProt Q16288). Conditions: at 0.1 µM.
Assay [5] has the same target. To be noted: at 1 µM.
For assay [6], the target named is T1, Tyrosine-protein kinase TXK (Homo sapiens) (UniProt P42681).
T1 sequence (whole entry): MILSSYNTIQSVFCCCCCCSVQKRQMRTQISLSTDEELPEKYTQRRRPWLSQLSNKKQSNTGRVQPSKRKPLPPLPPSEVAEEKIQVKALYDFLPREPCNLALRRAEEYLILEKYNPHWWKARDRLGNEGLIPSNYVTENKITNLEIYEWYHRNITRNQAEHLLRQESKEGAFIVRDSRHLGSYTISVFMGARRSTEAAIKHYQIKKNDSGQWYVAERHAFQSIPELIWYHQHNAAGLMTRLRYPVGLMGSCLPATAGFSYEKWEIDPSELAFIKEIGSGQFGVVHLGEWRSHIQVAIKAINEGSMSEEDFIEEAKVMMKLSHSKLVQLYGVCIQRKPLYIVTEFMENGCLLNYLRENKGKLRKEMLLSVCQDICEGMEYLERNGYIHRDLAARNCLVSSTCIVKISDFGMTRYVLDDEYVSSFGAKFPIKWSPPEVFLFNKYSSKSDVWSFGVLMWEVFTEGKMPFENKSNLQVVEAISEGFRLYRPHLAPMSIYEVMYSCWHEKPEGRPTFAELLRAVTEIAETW
Conditions: at 0.1 µM.

Assay [7] deals with T1, Tyrosine-protein kinase TXK (Homo sapiens). To be noted: at 1 µM.
Assay [8] deals with Non-receptor tyrosine-protein kinase TYK2 (Homo sapiens) (UniProt P29597). Conditions: at 0.1 µM.
Assay [9] deals with T2, Dual specificity protein kinase TTK (Homo sapiens) (UniProt P33981).
T2 sequence (whole entry): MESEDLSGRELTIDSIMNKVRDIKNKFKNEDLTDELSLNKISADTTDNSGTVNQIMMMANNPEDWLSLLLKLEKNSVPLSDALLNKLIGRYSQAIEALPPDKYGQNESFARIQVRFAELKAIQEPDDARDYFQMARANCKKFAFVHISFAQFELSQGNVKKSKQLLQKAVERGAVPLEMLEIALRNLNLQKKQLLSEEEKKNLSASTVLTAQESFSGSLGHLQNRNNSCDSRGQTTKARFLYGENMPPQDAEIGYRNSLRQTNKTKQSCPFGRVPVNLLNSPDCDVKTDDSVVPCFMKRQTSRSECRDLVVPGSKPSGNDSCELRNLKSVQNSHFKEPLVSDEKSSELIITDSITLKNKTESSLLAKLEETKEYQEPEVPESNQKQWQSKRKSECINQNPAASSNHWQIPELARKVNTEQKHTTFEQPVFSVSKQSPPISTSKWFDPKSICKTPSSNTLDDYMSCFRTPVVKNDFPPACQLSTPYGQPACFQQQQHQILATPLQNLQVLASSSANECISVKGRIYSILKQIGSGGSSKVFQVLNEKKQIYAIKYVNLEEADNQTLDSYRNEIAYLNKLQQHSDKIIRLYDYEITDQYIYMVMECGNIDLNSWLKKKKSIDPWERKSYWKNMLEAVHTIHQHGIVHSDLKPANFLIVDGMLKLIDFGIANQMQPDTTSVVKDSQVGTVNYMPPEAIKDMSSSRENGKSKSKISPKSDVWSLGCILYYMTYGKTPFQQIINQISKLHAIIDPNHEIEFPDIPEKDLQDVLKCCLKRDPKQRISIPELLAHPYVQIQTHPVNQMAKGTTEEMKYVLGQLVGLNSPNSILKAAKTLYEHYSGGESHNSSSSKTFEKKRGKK
To be noted: at 1 µM.

In assay [10] the target is T3, Aurora kinase A (Homo sapiens) (UniProt O14965).
T3 sequence (whole entry): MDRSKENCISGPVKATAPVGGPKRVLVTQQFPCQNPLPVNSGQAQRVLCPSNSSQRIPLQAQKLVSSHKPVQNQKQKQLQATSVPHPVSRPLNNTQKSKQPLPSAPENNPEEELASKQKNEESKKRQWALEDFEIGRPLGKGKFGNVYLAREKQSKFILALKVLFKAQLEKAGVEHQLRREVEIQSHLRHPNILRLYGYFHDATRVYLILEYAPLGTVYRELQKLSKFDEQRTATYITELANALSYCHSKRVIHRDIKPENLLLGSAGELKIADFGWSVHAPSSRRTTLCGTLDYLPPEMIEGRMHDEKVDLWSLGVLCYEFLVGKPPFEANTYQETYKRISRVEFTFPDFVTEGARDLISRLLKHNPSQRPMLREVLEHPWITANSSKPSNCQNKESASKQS
Conditions: at 0.1 µM.

For assay [11], the target named is T3, Aurora kinase A (Homo sapiens). Conditions: at 1 µM.
Assay [12] has as its target Aurora kinase B (Homo sapiens) (UniProt Q96GD4). To be noted: at 0.1 µM.
Assay [13] has the same target. Conditions: at 1 µM.
The target of assay [14] is T4, Aurora kinase C (Homo sapiens) (UniProt Q9UQB9).
T4 sequence (whole entry): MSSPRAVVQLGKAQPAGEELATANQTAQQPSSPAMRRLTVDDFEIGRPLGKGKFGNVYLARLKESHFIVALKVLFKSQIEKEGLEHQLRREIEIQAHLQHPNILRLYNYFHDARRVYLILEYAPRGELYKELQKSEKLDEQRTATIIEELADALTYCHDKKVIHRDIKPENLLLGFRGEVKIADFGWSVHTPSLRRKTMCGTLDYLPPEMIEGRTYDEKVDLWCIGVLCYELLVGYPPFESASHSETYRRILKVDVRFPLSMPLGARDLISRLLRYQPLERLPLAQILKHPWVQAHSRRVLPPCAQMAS
Conditions: at 0.1 µM.

The target in assay [15] is T4, Aurora kinase C (Homo sapiens). To be noted: at 1 µM.
Assay [16] has as its target Serine/threonine-protein kinase 10 (Homo sapiens) (UniProt O94804). Conditions: at 0.1 µM.
Assay [17] shares this target. To be noted: at 1 µM.
Assay [18] concerns the target T5, Mitogen-activated protein kinase kinase kinase kinase 2 (Homo sapiens) (UniProt Q12851).
T5 sequence (whole entry): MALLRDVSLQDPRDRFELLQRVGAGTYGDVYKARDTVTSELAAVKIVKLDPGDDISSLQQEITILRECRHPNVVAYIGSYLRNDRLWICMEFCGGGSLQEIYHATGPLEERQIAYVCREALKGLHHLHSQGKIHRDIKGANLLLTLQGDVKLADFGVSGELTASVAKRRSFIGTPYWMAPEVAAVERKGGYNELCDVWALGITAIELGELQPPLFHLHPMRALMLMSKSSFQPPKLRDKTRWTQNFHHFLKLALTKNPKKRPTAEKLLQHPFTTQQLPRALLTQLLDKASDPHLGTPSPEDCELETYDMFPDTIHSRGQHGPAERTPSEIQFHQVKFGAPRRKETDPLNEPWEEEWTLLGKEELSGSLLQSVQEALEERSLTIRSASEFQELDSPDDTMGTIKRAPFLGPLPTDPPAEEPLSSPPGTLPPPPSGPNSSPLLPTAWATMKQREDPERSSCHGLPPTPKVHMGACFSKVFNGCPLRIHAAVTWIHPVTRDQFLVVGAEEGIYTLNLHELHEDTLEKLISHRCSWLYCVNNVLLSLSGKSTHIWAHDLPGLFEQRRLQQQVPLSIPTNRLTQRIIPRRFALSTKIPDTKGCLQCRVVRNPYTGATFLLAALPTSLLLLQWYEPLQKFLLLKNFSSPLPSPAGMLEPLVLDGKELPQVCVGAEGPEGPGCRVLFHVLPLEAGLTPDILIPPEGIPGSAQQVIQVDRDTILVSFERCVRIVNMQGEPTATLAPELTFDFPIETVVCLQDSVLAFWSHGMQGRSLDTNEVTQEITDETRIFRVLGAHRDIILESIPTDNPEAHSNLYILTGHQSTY
To be noted: at 0.1 µM.

Assay [19] has as its target T5, Mitogen-activated protein kinase kinase kinase kinase 2 (Homo sapiens). Conditions: at 1 µM.
For assay [20], the target named is Mitogen-activated protein kinase kinase kinase kinase 4 (Homo sapiens) (UniProt O95819). Conditions: at 0.1 µM.
Chain of Mitogen-activated protein kinase kinase kinase kinase 4 (Homo sapiens) (O95819 2-1239 limits assumed): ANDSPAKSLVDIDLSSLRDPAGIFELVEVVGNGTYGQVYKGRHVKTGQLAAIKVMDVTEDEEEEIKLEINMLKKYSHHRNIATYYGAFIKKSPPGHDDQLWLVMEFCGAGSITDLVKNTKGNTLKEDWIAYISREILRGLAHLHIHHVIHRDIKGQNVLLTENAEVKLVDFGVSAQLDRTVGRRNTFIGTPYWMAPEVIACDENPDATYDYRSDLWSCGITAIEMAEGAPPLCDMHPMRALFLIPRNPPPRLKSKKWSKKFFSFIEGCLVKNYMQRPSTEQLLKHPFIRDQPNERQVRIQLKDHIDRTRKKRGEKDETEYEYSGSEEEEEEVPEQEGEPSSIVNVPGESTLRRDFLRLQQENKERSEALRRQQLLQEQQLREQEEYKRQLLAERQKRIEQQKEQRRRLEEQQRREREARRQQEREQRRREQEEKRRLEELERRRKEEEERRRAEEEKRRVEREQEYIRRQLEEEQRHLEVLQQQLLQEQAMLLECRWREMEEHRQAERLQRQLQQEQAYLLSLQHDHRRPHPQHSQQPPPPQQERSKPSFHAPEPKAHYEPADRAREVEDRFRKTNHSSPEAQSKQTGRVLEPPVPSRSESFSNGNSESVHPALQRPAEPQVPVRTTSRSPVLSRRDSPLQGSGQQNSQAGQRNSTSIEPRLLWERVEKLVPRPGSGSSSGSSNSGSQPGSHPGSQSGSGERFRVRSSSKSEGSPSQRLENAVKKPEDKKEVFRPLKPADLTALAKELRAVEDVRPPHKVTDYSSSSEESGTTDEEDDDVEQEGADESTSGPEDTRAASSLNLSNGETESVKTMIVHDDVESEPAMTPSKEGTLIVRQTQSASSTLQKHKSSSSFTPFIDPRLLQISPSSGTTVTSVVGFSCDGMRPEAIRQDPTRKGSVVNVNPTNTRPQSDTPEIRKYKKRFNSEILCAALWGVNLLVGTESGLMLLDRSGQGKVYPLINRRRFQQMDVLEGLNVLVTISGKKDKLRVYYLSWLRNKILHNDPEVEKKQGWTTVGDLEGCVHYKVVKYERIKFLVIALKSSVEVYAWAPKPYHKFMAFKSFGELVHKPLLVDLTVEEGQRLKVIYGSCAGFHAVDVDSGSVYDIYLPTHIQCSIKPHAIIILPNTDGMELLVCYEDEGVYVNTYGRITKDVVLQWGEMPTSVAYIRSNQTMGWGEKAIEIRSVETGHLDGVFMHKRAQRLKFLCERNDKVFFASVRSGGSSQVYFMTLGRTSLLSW

Chain of High affinity nerve growth factor receptor (Homo sapiens) (P04629 33-796 limits assumed): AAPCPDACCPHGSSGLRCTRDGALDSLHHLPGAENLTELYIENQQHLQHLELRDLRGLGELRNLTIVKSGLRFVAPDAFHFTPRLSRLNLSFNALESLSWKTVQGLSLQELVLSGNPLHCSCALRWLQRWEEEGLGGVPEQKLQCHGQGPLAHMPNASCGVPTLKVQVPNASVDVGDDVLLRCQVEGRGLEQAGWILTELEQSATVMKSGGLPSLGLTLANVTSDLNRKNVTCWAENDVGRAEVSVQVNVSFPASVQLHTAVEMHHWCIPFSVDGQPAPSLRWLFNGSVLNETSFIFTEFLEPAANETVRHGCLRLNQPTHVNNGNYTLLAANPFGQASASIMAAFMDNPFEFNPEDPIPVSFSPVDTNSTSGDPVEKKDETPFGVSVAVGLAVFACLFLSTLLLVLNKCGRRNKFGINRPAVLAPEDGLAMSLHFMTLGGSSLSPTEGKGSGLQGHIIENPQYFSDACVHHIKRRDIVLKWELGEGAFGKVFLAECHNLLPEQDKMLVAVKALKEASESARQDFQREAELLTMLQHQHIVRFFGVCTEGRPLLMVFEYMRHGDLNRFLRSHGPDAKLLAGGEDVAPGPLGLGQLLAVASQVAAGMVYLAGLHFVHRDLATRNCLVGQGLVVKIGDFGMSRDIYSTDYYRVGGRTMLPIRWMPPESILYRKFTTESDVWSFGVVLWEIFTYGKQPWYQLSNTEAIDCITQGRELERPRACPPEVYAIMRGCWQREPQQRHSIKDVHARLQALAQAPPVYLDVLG
Chain of Aurora kinase B (Homo sapiens) (Q96GD4 whole entry): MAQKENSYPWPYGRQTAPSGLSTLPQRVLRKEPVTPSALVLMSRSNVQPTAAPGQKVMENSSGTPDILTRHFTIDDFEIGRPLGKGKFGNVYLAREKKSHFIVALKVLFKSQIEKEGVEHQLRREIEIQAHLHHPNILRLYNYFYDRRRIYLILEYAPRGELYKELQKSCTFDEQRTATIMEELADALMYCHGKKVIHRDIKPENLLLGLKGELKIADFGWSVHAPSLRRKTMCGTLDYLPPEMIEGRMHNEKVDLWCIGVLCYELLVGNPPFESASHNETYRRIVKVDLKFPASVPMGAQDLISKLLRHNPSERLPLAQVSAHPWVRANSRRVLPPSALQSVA
Chain of Serine/threonine-protein kinase 10 (Homo sapiens) (O94804 whole entry, looked up): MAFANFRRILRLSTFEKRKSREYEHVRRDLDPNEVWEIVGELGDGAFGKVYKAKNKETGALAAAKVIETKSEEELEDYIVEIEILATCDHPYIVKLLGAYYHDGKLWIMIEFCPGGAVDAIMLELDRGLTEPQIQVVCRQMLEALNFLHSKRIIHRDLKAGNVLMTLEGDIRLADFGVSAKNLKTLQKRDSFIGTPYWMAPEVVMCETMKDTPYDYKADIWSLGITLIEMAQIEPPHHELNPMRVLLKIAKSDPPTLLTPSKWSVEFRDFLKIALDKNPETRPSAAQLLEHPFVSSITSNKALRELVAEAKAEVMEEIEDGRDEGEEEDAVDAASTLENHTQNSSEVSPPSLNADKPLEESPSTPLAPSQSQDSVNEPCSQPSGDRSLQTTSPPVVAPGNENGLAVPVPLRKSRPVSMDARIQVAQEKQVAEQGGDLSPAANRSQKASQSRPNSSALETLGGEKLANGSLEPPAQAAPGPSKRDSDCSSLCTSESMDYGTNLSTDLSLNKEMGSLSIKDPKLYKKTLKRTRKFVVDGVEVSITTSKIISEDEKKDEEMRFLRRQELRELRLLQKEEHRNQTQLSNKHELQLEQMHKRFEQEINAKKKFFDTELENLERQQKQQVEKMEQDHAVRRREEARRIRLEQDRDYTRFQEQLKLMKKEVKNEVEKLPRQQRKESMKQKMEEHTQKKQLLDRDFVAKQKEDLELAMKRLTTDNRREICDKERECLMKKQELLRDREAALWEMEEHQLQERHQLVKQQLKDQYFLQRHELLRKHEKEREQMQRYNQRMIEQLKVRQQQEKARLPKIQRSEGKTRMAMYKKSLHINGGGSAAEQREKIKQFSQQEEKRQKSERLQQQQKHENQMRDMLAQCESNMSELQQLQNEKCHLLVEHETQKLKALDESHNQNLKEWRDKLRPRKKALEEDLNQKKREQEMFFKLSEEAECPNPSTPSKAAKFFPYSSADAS
Chain of Non-receptor tyrosine-protein kinase TYK2 (Homo sapiens) (P29597 whole entry): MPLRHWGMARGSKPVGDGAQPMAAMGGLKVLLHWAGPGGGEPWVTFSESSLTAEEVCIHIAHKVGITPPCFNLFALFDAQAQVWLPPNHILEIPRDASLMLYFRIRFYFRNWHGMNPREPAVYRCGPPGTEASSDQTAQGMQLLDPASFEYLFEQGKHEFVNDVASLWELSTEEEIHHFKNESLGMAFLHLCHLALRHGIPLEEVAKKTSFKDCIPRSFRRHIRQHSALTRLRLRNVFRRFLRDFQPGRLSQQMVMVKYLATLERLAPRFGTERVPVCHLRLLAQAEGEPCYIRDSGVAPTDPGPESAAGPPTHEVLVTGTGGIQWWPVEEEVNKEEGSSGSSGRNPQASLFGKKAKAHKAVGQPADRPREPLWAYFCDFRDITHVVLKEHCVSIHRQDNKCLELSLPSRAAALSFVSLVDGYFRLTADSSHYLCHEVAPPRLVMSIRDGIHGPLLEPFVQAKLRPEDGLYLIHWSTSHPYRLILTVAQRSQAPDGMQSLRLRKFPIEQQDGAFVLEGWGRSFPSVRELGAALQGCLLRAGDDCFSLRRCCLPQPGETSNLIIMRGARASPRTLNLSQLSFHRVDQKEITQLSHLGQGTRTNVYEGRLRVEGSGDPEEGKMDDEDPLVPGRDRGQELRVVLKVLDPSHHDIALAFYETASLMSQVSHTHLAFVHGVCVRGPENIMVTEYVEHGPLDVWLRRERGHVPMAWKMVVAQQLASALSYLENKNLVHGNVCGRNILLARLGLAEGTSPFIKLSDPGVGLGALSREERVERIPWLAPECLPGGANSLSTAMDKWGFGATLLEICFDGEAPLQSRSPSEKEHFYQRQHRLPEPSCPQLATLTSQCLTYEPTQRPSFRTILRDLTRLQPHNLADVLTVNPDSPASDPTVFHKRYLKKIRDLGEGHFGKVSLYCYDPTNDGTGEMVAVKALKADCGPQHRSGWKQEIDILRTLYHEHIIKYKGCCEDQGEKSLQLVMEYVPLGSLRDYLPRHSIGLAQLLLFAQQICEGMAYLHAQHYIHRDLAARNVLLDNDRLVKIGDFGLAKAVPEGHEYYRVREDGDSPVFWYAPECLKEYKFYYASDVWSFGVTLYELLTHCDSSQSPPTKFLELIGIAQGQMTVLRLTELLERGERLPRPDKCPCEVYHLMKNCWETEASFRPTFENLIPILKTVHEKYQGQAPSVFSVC

With `O=C1NC(=O)C(c2ccc(Cl)cc2)=C1Nc1ccc(Cl)c(C(=O)O)c1`, the inhibition in [1] is 0.46%; in [2], 1.23%; in assay [3], 0.65%; in assay [4], -1.8%; in assay [5], -0.55%; in [6], -0.87%. Moreover, the inhibition in assay [7] was 1.12%; in [8], 0.04%; in assay [9] it was -3.54%; in assay [10], -3.12%; in assay [11], 4.76%; in [12] it was -0.14%. Besides, the inhibition was 2.81% in assay [13]; -1.78% in assay [14]; -3.59% in [15]; -1.94% in [16]; -1.03% in [17]; 0.42% in [18]. Also, the inhibition is 2.85% in [19] and -1.56% in assay [20].
Take `CNC(=O)c1cncc(/C=C/c2c(Cl)cccc2Cl)c1`: the inhibition stood at 6.89% in assay [1]; 2.99% in [2]; 4.39% in assay [3]; 2.24% in assay [4]; 2.7% in [5]; 5.28% in assay [6]. Further, the inhibition in assay [7] is 22.7%; in assay [8] it was -2.78%; in assay [9] it was 18.3%; in [10], 0.59%; in [11], 0.47%; in assay [12], -2.93%. In addition, the inhibition was 2.43% in [13]; -4.44% in assay [14]; 0.68% in [15]; 6.82% in assay [16]; 10.6% in [17]; 1.03% in assay [18]. Moreover, the results for the inhibition in assay [19] and in assay [20] were 2.47% and 8.94%, respectively.
In the case of `Cc1cc(O)cc(C)c1/C=C/c1cncc(-c2nn[nH]n2)c1`, the inhibition in assay [1] amounted to 3.5%; in assay [2], 3.7%; in assay [3], 3.06%; in assay [4] it was 3.61%; in [5] it was 8.05%; in [6], 5.73%. The inhibition in assay [7] is 45.3%; in assay [8] it was -2.89%; in [9], 11.1%; in assay [10], -1.67%; in assay [11], -0.41%; in assay [12] it was -2.87%. For the same compound, the inhibition in assay [13] was 1.12%; in assay [14], -3.31%; in [15], -0.15%; in assay [16], 5.3%; in [17], 39.7%; in assay [18] it was 1.25%. The values for the inhibition in [19] and in assay [20] were 5.33% and 8.4%, respectively.
Regarding `COc1ccc(-c2ccncc2)cc1C(N)=O`, the inhibition in assay [1] is 6.42%; in assay [2], 3.52%; in assay [3], 3.6%; in assay [4] it was 4.78%; in assay [5] it was 4.79%; in assay [6], 4.98%. Moreover, the inhibition in [7] is 5.36%; in [8], -2.48%; in assay [9], 8.41%; in assay [10], 2.92%; in [11], 4.17%; in assay [12], 5.11%. Further, the inhibition was 7.24% in [13]; 1.6% in assay [14]; 5.22% in assay [15]; 8.76% in assay [16]; 12.9% in [17]; 0.72% in [18]. Moreover, the inhibition in assay [19] is 3.34%; in [20] it was 4.28%.
In the case of `CS(=O)(=O)CCNCc1nc(-c2ccc3ncnc(Nc4ccc(F)c(Cl)c4)c3c2)cs1`, the inhibition was determined as 1.47% in [1]; 0.48% in assay [2]; 4.21% in assay [3]; 1.55% in assay [4]; 2.39% in assay [5]; 3.78% in assay [6]. Further, the inhibition in assay [7] is 15.9%; in [8] it was -3.38%; in assay [9] it was 6.34%; in [10], 1.71%; in assay [11] it was 9.04%; in assay [12] it was 3.41%. The inhibition was 6.36% in assay [13]; 2.51% in assay [14]; -0.59% in assay [15]; 5.44% in assay [16]; 27.7% in [17]; 1.34% in [18]. Moreover, the values for the inhibition in [19] and in assay [20] were 2.52% and 3.38%, respectively.
Consider `CCCN1CCC(Oc2cc(Nc3nc(Nc4cccc(F)c4C(N)=O)c4cc[nH]c4n3)c(OC)cc2Cl)CC1`, for which the inhibition in [1] was 5.14%; in assay [2], -1.93%; in assay [3], 3.41%; in assay [4] it was -1.48%; in [5], 5.25%; in assay [6], 2.84%. Further, the inhibition stood at 3.46% in assay [7]; 0.33% in assay [8]; 33.7% in assay [9]; 0.38% in assay [10]; 5.9% in assay [11]; 3.16% in assay [12]. Moreover, the inhibition was 6.47% in assay [13]; 2.93% in [14]; -1.8% in [15]; -0.06% in assay [16]; 7.28% in assay [17]; 1.26% in assay [18]. Besides, the inhibition in assay [19] is 9.17%; in [20] it was -0.01%.
As to `CC1=C(C(=O)Nc2ccc3[nH]ncc3c2)C(c2ccc3ccccc3c2)CC(=O)N1` (stereo not given), the inhibition in [1] amounted to 2.53%; in [2] it was 1.18%; in assay [3] it was 4.38%; in assay [4] it was 5.87%; in [5], 5.78%; in [6] it was 2.76%. The inhibition in assay [7] was 8.34%; in [8] it was 0.09%; in assay [9], -0.04%; in assay [10], 7.34%; in [11], 70.6%; in assay [12], 4.02%. Moreover, the inhibition in assay [13] amounted to 22%; in [14] it was 3.09%; in assay [15], 32.8%; in assay [16], 2.65%; in assay [17], 2.84%; in assay [18], 1.47%. For the same compound, the inhibition stood at 3.14% in assay [19] and 2.51% in [20].

Broadly, the inhibition is the relative decrease from the control value, in per cent.

The record behind these values is ChEMBL document CHEMBL1961873, “Compounds: GSK PKIS; Assays: Nanosyn kinase panel” (2012).
